Vc quorum ag – quorum light induction in luxS cqsA deficient V. cholerae. V. cholerae BH1578 lux reporter, luminescence, 6 h. activation, % at 18.7 µM. hit rate 0.16% among 350,000; in the data active means activation mostly above about 9.7%, no sharp cut-off; inconclusive means no clear call, values can overlap the other calls; inactive means mostly below about 3.7%
Mtb bLac sens – beta-lactam sensitization of Mtb H37Rv. M. tuberculosis H37Rv growth with meropenem, percent inhibition. inhibition, % at 25 µM. AID 434955. hit rate 0.27% among 330,000; call rule not given here;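 further: growth measured after seven days incubation then overnight dye step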
PfHsp40 yeast – restores yeast growth despite PfHsp40 toxicity. S. cerevisiae expressing PfHsp40, growth rescue, ATP luminescence. hit rate 0.68% among 340,000. growth rescue, % at 12.5 µM; in the data active means growth rescue above about 28%, passing the limit was not always enough; inconclusive means no clear call, values can overlap the other calls;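 further: yeast W303a lacking pdr1 and pdr3 grown in galactose medium; growth measured after three days at 30 °C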
ugtP null kill – compounds lethal to S. aureus RN4220 ugtP deletion mutant; OD600 growth, 16 h; growth inhibition, % (concentration not given with the values); AID 1259309; hit rate 0.54% among 330,000; in the data active means growth inhibition above about 68%
Sa RN4220 lethal – kills Staphylococcus aureus RN4220 | inhibition, % (concentration not given with the values) | hit rate 0.33% among 330,000 | AID 1259311 | S. aureus RN4220 growth, OD600, 16 h; in the data active means inhibition above about 85%
Each line names hits and unclear results; the compound was inactive in the other large screens. The list is not random: actives were taken first. Their share in the collection is about 1.2%.

CC(C)NC(=O)Nc1ccc2c(c1)C(=O)N(C(C)CO)CC(C)C(CN(C)S(=O)(=O)c1ccccc1)O2 (stereo unspecified)	none (no result: Vc quorum ag, Mtb bLac sens, PfHsp40 yeast)
CC[n+]1c(/C=C/c2ccc(N(C)C)cc2)ccc2ccccc21	ugtP null kill 96, Sa RN4220 lethal 98
Fc1cccc(COc2ccccc2CNc2ccccc2)c1	none
O=C(CSCc1cccc(Br)c1)N=Nc1c(O)[nH]c2ccccc12	none
CC(=NNc1nc2ccccc2[nH]1)c1cc2ccccc2o1	none (no result: Vc quorum ag, Mtb bLac sens, PfHsp40 yeast)
O=C(Cn1nc(-c2nn(CC(=O)c3ccccc3)c3[n+]2CCCCC3)[n+]2c1CCCCC2)c1ccccc1	none (no result: PfHsp40 yeast)
O=C(NCc1nc2ccccc2[nH]1)C1=CC(c2ccc3c(c2)OCO3)CC(OCCCCO)O1 (stereo unspecified)	none (no result: Vc quorum ag, Mtb bLac sens, PfHsp40 yeast)
O=c1[nH]c(CN2CCN(S(=O)(=O)/C=C/c3ccccc3)CC2)nc2cc(Cl)ccc12	PfHsp40 yeast 97.3
c1ccc(CC2CNCCN2CC2CCCCC2)cc1 (stereo unspecified)	none (no result: Vc quorum ag, Mtb bLac sens, PfHsp40 yeast)
CCCc1ccc(-c2cc(C(=O)NN=Cc3ccc([N+](=O)[O-])o3)c3ccccc3n2)cc1	ugtP null kill 99, Sa RN4220 lethal 108 (no result: Vc quorum ag, Mtb bLac sens, PfHsp40 yeast)
O=C1C2ON(c3ccccc3)C(c3ccncc3)C2C(=O)N1c1ccccc1 (stereo unspecified)	none
CCn1ncc(C2CC3CN(Cc4cccc(Cl)c4)C(=O)[C@]34CCCN24)c1C (stereo partly specified)	none (no result: Vc quorum ag, Mtb bLac sens, PfHsp40 yeast)
O=C1NC(=O)C(=Cc2ccc(Cl)cc2Cl)S1	PfHsp40 yeast inconclusive, ugtP null kill 93, Sa RN4220 lethal 91 (no result: Mtb bLac sens)
O=C(N/N=C\c1ccc(F)cc1)c1ccc(F)cc1	none (no result: ugtP null kill, Sa RN4220 lethal)
O=C(NN=Cc1ccc([N+](=O)[O-])o1)c1cc2c(ccc3ccccc32)o1	ugtP null kill 99, Sa RN4220 lethal 98 (no result: Vc quorum ag, Mtb bLac sens, PfHsp40 yeast)
Cc1ccc(C)c2c1cc(C)c1nnc(SCC(=O)N3CCCc4ccccc43)n12	none
O=C1CC(O)(C(F)(F)F)Oc2c1ccc1ccccc21 (stereo unspecified)	PfHsp40 yeast 54
CC[n+]1ccc(/C=C/c2ccc(N(C)C)cc2)c2ccccc21	ugtP null kill 95, Sa RN4220 lethal 92 (no result: Mtb bLac sens)
COc1ccc(N(C)S(=O)(=O)c2ccc(Cl)c(C(=O)NNC(=O)c3ccccc3O)c2)cc1	PfHsp40 yeast 248 (no result: Mtb bLac sens)
O=C(CC1CC2CCC1C2)Nc1nc(-c2ccccn2)cs1 (stereo unspecified)	PfHsp40 yeast 438.1
Cc1c(Cl)sn(-c2ccc(Cl)cc2)c1=O	ugtP null kill 101, Sa RN4220 lethal 101 (no result: Mtb bLac sens)
NC(=O)CCn1c2ccccc2c2ccccc21	none
CCn1c(COc2ccc(C)cc2)nnc1SCC(=O)Nc1cc(OC)ccc1OC	Vc quorum ag 29
COc1ccc(C=NOCc2ccc(Br)cc2)c(OC)c1	ugtP null kill 87 (no result: Vc quorum ag, Mtb bLac sens, PfHsp40 yeast)
O=C(Cc1cccs1)Nc1cccc(-c2nc3cc4ccccc4cc3[nH]2)c1	PfHsp40 yeast 77
CN1CCN(C(c2ccccn2)c2cc(Cl)c3cccnc3c2O)CC1 (stereo unspecified)	PfHsp40 yeast 401
CCOC(=O)Cn1nc(C)n(-c2ccc(Cl)cc2)c1=O	none
COc1ccc(C2CC(=O)C=C(c3ccc(NC(C)=O)cc3)C2)cc1OC (stereo unspecified)	none (no result: Vc quorum ag, Mtb bLac sens, PfHsp40 yeast)
Cc1ccc(/C=C/C(=O)c2ccccc(=O)c2O)c(C)c1	PfHsp40 yeast 183
COC(=O)C=Cc1ccccc1CN1C(CC(=O)OC)c2ccccc2S1(=O)=O (stereo unspecified)	none (no result: Vc quorum ag, Mtb bLac sens, PfHsp40 yeast)
O=C(/C=C/c1ccc([N+](=O)[O-])cc1)c1ccccc(=O)c1O	none (no result: Mtb bLac sens, ugtP null kill, Sa RN4220 lethal)
CCCCCC(=O)N/N=C(\C)c1ccc(NC(=O)c2ccco2)cc1	PfHsp40 yeast 59 (no result: ugtP null kill, Sa RN4220 lethal)
O=C(CN1CCCC1)N/N=C/c1c(O)ccc2ccccc12	PfHsp40 yeast 52 (no result: ugtP null kill, Sa RN4220 lethal)
NC(=O)c1sc2nc(-c3ccco3)ccc2c1N	Vc quorum ag 32
O=C(Nc1ccc(Cl)cc1)Nc1ccc(Cl)c(Cl)c1	none (no result: Vc quorum ag, PfHsp40 yeast, ugtP null kill, Sa RN4220 lethal)
O=C(NN=Cc1c(O)ccc2ccccc12)c1cccc(C(F)(F)F)c1	ugtP null kill 100 (no result: Vc quorum ag, Mtb bLac sens, PfHsp40 yeast)
C[n+]1c(-c2ccc(C=NNC(=O)c3ccc(C(=O)NN=Cc4ccc(-c5cn6ccccc6[n+]5C)cc4)cc3)cc2)cn2ccccc21	PfHsp40 yeast 92 (no result: Mtb bLac sens, ugtP null kill, Sa RN4220 lethal)
COc1ccc(OC)c(S(=O)(=O)NN=Cc2ccc3c(c2)OCO3)c1	none (no result: Vc quorum ag, Mtb bLac sens, PfHsp40 yeast)
CCC(=O)Nc1nnc(SCC(=O)Nc2ccc3c(c2)OCCO3)s1	none
COc1cccc(OC)c1C1=CC(=O)CC(c2ccc3c(c2)OCO3)C1 (stereo unspecified)	none (no result: Vc quorum ag, Mtb bLac sens, PfHsp40 yeast)
COc1ccccc1N(C)S(=O)(=O)c1ccc(Cl)c(C(=O)NNC(=O)c2ccccc2O)c1	PfHsp40 yeast 218
CN(C(=O)CSc1nnc(-c2ccccc2)n1C)C1CCS(=O)(=O)C1 (stereo unspecified)	PfHsp40 yeast 44
Cc1cc(=O)[nH]c(NN=Cc2c(C)oc3ccccc23)n1	none (no result: Vc quorum ag, Mtb bLac sens, PfHsp40 yeast)
CC(=NNc1nc2ccccc2s1)c1ccncn1	PfHsp40 yeast 150 (no result: Mtb bLac sens, ugtP null kill, Sa RN4220 lethal)
CC(=NNC(=S)N1CCCCC1)c1ccccn1	none (no result: Mtb bLac sens, PfHsp40 yeast, ugtP null kill, Sa RN4220 lethal)
C/C(C=NNC(=O)c1cc(C(C)(C)C)[nH]n1)=C\c1ccccc1	none (no result: Vc quorum ag, Mtb bLac sens, PfHsp40 yeast)
COc1cc(C(=O)Nc2nc(-c3cccs3)cs2)cc(OC)c1OC	PfHsp40 yeast 41
Fc1ccc(C=Nn2c(-c3cccs3)n[nH]c2=S)cc1	none (no result: Vc quorum ag, Mtb bLac sens, PfHsp40 yeast)
O=C(O)c1cccc(-n2c(/C=C/c3ccccc3)nc3ccccc3c2=O)c1	ugtP null kill 100, Sa RN4220 lethal 97
COC(=O)CC1c2ccc(C(F)(F)F)cc2S(=O)(=O)N1Cc1ccccc1 (stereo unspecified)	none (no result: Vc quorum ag, Mtb bLac sens, PfHsp40 yeast)
CC[n+]1c(/C=C/c2ccc(OC)c(OC)c2)ccc2ccccc21	none
O=c1c2c(-c3ccc(Cl)cc3)csc2ncn1/N=C/c1cccc([N+](=O)[O-])c1O	PfHsp40 yeast 280 (no result: Vc quorum ag, ugtP null kill, Sa RN4220 lethal)
COc1cccc(N(CC(=O)NN=C(C)c2cccs2)S(C)(=O)=O)c1	none (no result: Vc quorum ag, Mtb bLac sens, PfHsp40 yeast)
CCNC(=S)NNC(=O)c1cc(-c2ccc(OC)cc2)nc2ccccc12	none
COc1cc2cc(CN(Cc3nnnn3Cc3ccco3)C3CCCCC3)c(=O)[nH]c2cc1OC	Vc quorum ag 33
CC(C)(C)c1cc[n+](-c2[nH]c(=O)sc2C=N/N=C(\[O-])c2ccccc2)cc1	none (no result: Vc quorum ag, Mtb bLac sens, PfHsp40 yeast)
COc1ccc(Br)cc1CNC(=O)Nc1cccs1	ugtP null kill 87, Sa RN4220 lethal 91
CCCCn1c(O)c(/C=C/C=C/C=Nc2ccccc2)sc1=S	PfHsp40 yeast 42 (no result: Vc quorum ag)
COc1ccc(-c2nnc(NC(=O)c3ccc([N+](=O)[O-])o3)o2)c(OC)c1	ugtP null kill 96
O=C(Oc1nsnc1N1CCOCC1)N1CCCC1	none
O=c1c2ccccc2nc(/C=C/c2ccccc2)n1-c1ccccc1O	ugtP null kill 97, Sa RN4220 lethal 96
Cc1ccc2c(c1)C1C(CO2)C(c2ccccc2)[C@]2(C)C(=O)N(Cc3ccc(F)cc3)CC(=O)N12 (stereo partly specified)	none (no result: Vc quorum ag, Mtb bLac sens, PfHsp40 yeast)
CCOC(=O)c1nn(-c2ccc(C)cc2)cc1O	Vc quorum ag active
COc1cccc(C2=Nn3c(nnc3-c3ccccc3O)SC2)c1	none
